The list is not random: actives were taken first. Their share in the collection is about 3.5%.
Pf apPOL block = Pf-apPOL DNA polymerase inhibition; Recombinant Pf-apPOL, molecular beacon fluorescence, 1.5 h; 0.25% of 210,000 active; AID 1794808; inhibition, % at 10 µM
mHTT CaM bind = disrupts binding of mutant huntingtin to calmodulin; inhibition, % at 15 µM; AlphaScreen His-mHTT/GST-CaM binding, luminescence; P42858; 3.6% of 190,000 active
Large screens that a line does not name were inactive. Rule as the data show it: active = inhibition above about 50%; inactive = the rest.

CCOCCCN1COc2ccc3cc(-c4ccccc4)c(=O)oc3c2C1	none
Cc1ccc(C)n1-c1ccc2ncccc2c1	mHTT CaM bind 67
O=C(NCC1CCCCC1)c1ccc(CN2C(=O)C3CCCN3C(=O)c3ccccc32)cc1 (centres undefined)	none
CC(=O)N1CC(C(=O)NCc2ccccn2)CCC1c1ccc(F)c(C)c1 (centres undefined)	mHTT CaM bind 80.3
CCOc1ccc(C(=O)Nc2c3c(nn2-c2ccccc2C)CS(=O)(=O)C3)cc1OCC	none
CCc1ccc(-n2[nH]c3c(cnc4ccc(C(=O)N5CCCCC5)cc43)c2=O)cc1	none
O=C(NCCCN1CCCCC1)c1cc2n(n1)CCCN(Cc1cccc(F)c1)C2=O	none
Cc1cc(C)nc(SCCCCSc2nc(C)cc(C)n2)n1	none
Cc1cccc(C(=O)N2N=C(C(F)(F)F)CC2(O)c2ccc(Br)cc2)c1 (centres undefined)	mHTT CaM bind 72
CCN(C)C(=O)C1CN(C(=O)CC(C)C)CC1c1cccc(C(F)(F)F)c1 (centres undefined)	none
COc1cccc(C2Sc3ccccc3NC3=C2C(=O)c2ccccc23)c1OC (centres undefined)	mHTT CaM bind 58
Cn1cc2c3c(cccc31)CN(C(=O)NCc1ccc(F)cc1)CC2	none
COc1ccc(NC(=O)C2CCN(c3cc(N4CCCC4)ncn3)CC2)cc1Cl	mHTT CaM bind 54
O=C(c1ccc(OCC2CCCN2C(=O)Cc2ccc(F)cc2)cc1)N1CCOCC1 (centres undefined)	none
Cn1c(=O)c(N2CCN(C(=O)COc3ccc(Cl)cc3)CC2)nc2ccncc21	none
Cc1ccc2nc(NC(=O)CSc3ccc4nnc(-c5ccccn5)n4n3)sc2c1	mHTT CaM bind 79.5
COc1cc(OC)c2ccc(=O)oc2c1C(CC(=O)N1CCN(c2ccccc2)CC1)c1ccc2c(c1)OCO2 (centres undefined)	mHTT CaM bind 69.7
Cc1cccn2c(=O)c3cc(C(=O)NCc4ccccc4)c(=N)n(Cc4ccco4)c3nc12	none
Nc1nc2n(n1)C(c1cccs1)CC(c1ccc(Cl)c(Cl)c1)N2 (centres undefined)	mHTT CaM bind 84
CCOc1ccc(C(=O)NCC2(O)CCCC2)cc1	none
Cc1ccc(NS(=O)(=O)c2ccccc2[N+](=O)[O-])cc1C	Pf apPOL block 50.7
CC1CCN(C(=O)COc2ccc(C(C)C)cc2)CC1	none
COc1cc(OC)c(-c2nc(-c3ccsc3)c(-c3ccccc3)[nH]2)cc1OC	mHTT CaM bind 68
CCc1cccc(N2C=C(C#N)S(=O)(=O)c3ccccc32)c1	none
CCOc1ccccc1N1CCN(S(C)(=O)=O)CC1	none
CCN(CCCNC(=O)c1nn(-c2ccccc2OC)c(=O)c2ccccc12)c1cccc(C)c1	mHTT CaM bind 62
CC(C)NC(=O)N1CCCC(c2cccc(C(=O)NCc3cccc(Cl)c3)c2)C1 (centres undefined)	none
O=C(CSc1ncn[nH]1)Nc1ncc(Br)cc1Br	none
O=C1OCCN1C(=O)[C@H]1[C@H](c2ccc([N+](=O)[O-])cc2)C(c2ccccc2)=NN1c1ccc(Br)cc1	none
CCOc1ccc(C(=O)Nc2ccccc2I)cc1Cl	none
O=C(CCC1CCCN(C(=O)Nc2ccccc2)C1)NCc1ccc(F)cc1Cl (centres undefined)	none
Cc1ccc(OCc2nc(C(=O)N3CCN(C)CC3)cs2)c(C)c1	none
COc1cc(C2C(C#N)=C(N)N(c3cccc([N+](=O)[O-])c3)C3=C2C(=O)CCC3)cc(OC)c1OC (centres undefined)	Pf apPOL block 85
CCC(C)(C)c1ccc(OCC(O)CN2CCOCC2)c(C(C)(C)CC)c1 (centres undefined)	mHTT CaM bind 94
CC1=N/C(=C\c2ccc([N+](=O)[O-])cc2)C(=O)N1c1ccc(Cl)cc1Cl	none
Cc1cccc(-c2noc(C3CCCN3C(=O)CNC(=O)c3cccs3)n2)c1 (centres undefined)	none
COCCNC(=O)c1nn(-c2ccccc2OC)c(=O)c2ccccc12	none
NNc1nccc(Nc2ccccc2C(=O)O)n1	mHTT CaM bind 100
CCN1c2cc(C)ccc2-n2cccc2C12CCN(C(=O)NCC1CCCO1)CC2 (centres undefined)	mHTT CaM bind 65.0
CCC(=O)Nc1c2c(nn1-c1ccccc1C)CS(=O)(=O)C2	none
COc1ccccc1NC(=O)CN1CCC(c2nc(-c3ccc(C)cc3)no2)CC1	none
Nc1cc(C2CCN(C(=O)Nc3ccc(F)cc3F)CC2)no1	none
COc1cccc(-n2ccnc2N2CCN(C(=O)c3ccc(F)c(F)c3)CC2)c1	mHTT CaM bind 53.7
COc1ccc(NC(=O)COc2ccc([N+](=O)[O-])cc2)c(OC)c1	none

Screens: PubChem, University of Kansas High Throughput Screening Laboratory
